In PubChem BioAssay (EPA / NIEHS):
Inconclusive results are not listed. Calls of active or inactive are those of the source. Rule for the calls: active = hit-call score of the fitted dose curve at least 0.9, where 1 is the maximum; inconclusive = response in the unintended direction; inactive = score below 0.9.

Assays:
[1] = molecular target: guinea pig Bradykinin Receptor B2 (BK2), BDKRB2 (gene 100135486) (UniProt O70526); test: NVS_GPCR_gBK2: NovaScreen (NVS) G Protein-Coupled Receptor Assay for guinea pig Bradykinin Receptor B2 (BK2) (AID 2283292)
Procedure, shortened: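 Radioligand displacement on guinea pig ileum membranes for 1 h, read by filter-based scintillation counting; loss of signal relative to DMSO. Compounds were screened in duplicate at 25 uM, and those passing the threshold were retested in concentration-response up to 50 uM.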

[2] = molecular target: mouse Cholecystokinin, CCK2 Receptor (CCKB), Cckbr (gene 12426) (UniProt P56481); test: NVS_GPCR_mCKKBCentral: NovaScreen (NVS) G Protein-Coupled Receptor Assay for mouse Cholecystokinin, CCK2 Receptor (CCKB) (AID 2283293)
Description: NVS_GPCR_mCKKBCentral is a biochemical, single-readout assay that uses extracted gene-proteins from Mouse forebrain membranes in a tissue-based cell-free assay. Measurements were taken 2 hours after chemical dosing in a 96-well plate.NVS_GPCR_mCKKBCentral is one of one assay component(s) measured or calculated from the NVS_GPCR_mCKKBCentral assay. It is designed to make measurements of radioligand binding, a form of binding reporter, as detected with scintillation counting signals by Filter-based radiodetection technology.Data from the assay component NVS_GPCR_mCKKBCentral was analyzed into 1 assay endpoint. This assay endpoint, NVS_GPCR_mCKKBCentral, was analyzed in the positive analysis fitting direction relative to DMSO as the negative control and baseline of activity. Using a type of binding reporter, loss-of-signal activity can be used to understand changes in the binding as they relate to the gene Cckbr. Furthermore, this assay endpoint can be referred to as a primary readout, because the performed assay has only produced 1 assay endpoint. To generalize the intended target to other relatable targets, this assay endpoint is annotated to the gpcr intended target family, where the subfamily is rhodopsin-like receptor. […]

[3] = molecular target: rat Adrenergic, Alpha 1A Receptor (Adra1A), Adra1a (gene 29412) (UniProt P43140); test: NVS_GPCR_rAdra1A: NovaScreen (NVS) G Protein-Coupled Receptor Assay for rat Adrenergic, Alpha 1A Receptor (Adra1A) (AID 2283296)
Procedure, shortened: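 Rat cortical membranes pretreated with chlorethyl clonidine; competitive radioligand displacement, 1 h. Filter-based scintillation counting. Primary screen in duplicate at 25 uM, actives followed in concentration series.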

guinea pig Bradykinin Receptor B2 (BK2), BDKRB2 (gene 100135486), sequence (O70526 whole entry, looked up): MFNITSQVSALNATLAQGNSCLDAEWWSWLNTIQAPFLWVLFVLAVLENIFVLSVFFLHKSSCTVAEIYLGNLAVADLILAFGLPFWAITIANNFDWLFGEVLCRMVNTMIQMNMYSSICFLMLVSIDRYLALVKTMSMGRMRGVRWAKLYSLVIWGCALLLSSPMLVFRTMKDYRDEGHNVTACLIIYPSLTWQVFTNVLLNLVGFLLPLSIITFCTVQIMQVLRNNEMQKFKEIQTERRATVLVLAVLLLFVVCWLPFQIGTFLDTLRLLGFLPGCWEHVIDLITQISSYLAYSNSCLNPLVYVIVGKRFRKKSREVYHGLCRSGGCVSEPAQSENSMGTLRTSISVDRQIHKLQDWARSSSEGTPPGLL
rat Adrenergic, Alpha 1A Receptor (Adra1A), Adra1a (gene 29412), sequence (P43140 whole entry, looked up): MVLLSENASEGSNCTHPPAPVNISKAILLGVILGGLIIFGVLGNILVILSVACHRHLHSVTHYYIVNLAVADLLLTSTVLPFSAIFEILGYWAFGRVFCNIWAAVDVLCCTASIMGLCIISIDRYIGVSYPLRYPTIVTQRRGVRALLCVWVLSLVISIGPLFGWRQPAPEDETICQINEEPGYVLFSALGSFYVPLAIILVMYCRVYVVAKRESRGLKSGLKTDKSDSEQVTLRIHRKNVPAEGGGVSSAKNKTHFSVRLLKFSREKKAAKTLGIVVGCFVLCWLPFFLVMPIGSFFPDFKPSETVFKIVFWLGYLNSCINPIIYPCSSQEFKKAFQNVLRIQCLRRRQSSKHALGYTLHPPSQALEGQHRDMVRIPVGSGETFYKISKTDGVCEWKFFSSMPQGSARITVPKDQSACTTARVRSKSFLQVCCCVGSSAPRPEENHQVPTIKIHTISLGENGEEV
mouse Cholecystokinin, CCK2 Receptor (CCKB), Cckbr (gene 12426), sequence (P56481 whole entry, looked up): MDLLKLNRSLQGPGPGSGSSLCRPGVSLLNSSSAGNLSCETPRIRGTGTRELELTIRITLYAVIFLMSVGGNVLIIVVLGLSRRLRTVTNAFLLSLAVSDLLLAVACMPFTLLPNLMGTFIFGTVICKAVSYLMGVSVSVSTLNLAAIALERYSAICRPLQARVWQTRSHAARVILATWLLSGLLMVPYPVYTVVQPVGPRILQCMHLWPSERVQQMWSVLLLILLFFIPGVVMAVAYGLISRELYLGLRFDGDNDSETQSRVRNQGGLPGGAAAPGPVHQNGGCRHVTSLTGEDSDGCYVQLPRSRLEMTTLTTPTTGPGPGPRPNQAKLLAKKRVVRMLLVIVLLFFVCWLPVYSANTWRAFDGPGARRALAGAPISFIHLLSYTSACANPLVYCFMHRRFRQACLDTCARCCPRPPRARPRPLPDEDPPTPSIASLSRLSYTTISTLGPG

Structure (SMILES): CCCCCCCCC(=O)O
- outcome [1]: inactive

Structure (SMILES): Cc1oc(-c2ccccc2)nc1CCOc1ccc(C[C@H](Nc2ccccc2C(=O)c2ccccc2)C(=O)O)cc1
- outcome [1]: inactive
- AC50 [2]: 46 µM (active)

Structure (SMILES): CCN(CC)CCNc1ccc(CNC=O)c2sc3ccc(OC)cc3c(=O)c12
- AC50 [3]: 18.9 µM (active)

Structure (SMILES): CC(=O)NC1(c2cccc(F)c2)CCN(CC[C@@]2(c3ccc(Cl)c(Cl)c3)CN(c3ccccc3)C(=O)CO2)CC1
- AC50 [3]: 34.8 µM (active)
